# Laboratory results: PubChem BioAssay AID686970 (National Center for Advancing Translational Sciences (NCATS), 2013)
# The whole screen tested about 360,000 compounds, of which about 6,000 (1.7%) were called active. About 8% were inconclusive and are not listed. For the sample, actives were picked, then their nearest neighbours and some compounds at random. A number with no mark means an inactive call. The call rests on the fitted dose curve; in most records, active means well fitted cell-killing curve with a large enough effect; inconclusive means small, poorly fitted or top-dose-only effect, or effect the other way; inactive means flat fitted curve, though single readings scatter.
# Assay: qHTS for induction of synthetic lethality in tumor cells producing 2HG: qHTS for the HT-1080-NT fibrosarcoma cell line;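 further: NT is the 2HG producing partner of a matched IDH1 knockdown line; nearly all actives have a fitted effect of over 55% in size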;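 on activity, negative = less viability: 0% = DMSO-treated cells and -100% = media-only wells without cells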
# Details: HT-1080-NT fibrosarcoma viability, CellTiter-Glo ATP luminescence, 48 h; series mostly up to 46.1 µM; activity, negative = less viability: at the top concentration
# Method in brief: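 Viability by CellTiter-Glo luminescence after 48 h compound exposure at 37C of HT-1080-NT cells (750/well, RPMI, 5% FBS). % activity scaled between DMSO wells and medium-only wells, then curve-fitted and categorized by curve class.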
# Potency means the concentration at half of the fitted maximal effect.
Structure (SMILES),"activity, negative = less viability",Potency
O=[N+]([O-])c1ccc(NS(=O)(=O)c2ccccc2)c(Cl)c1,,6.51 µM (active)
Cc1cccc(C)c1Cn1c(C)c(C(=O)NCc2cccc(Cl)c2)sc1=O,-9.39%,
O=C1NC(c2ccc(-c3ccccc3[N+](=O)[O-])o2)C(C(=O)c2ccc(Cl)cc2)C(O)(C(F)(F)F)N1 (stereo unspecified),,16.4 µM (active)
Cc1ccc(NC(=O)N2CCC(C(=O)NCc3ccc(F)cc3)CC2)cc1,8.01%,
CCc1cc(-c2nnn(CCC3COCCO3)c2CC)ccc1-c1cn(Cc2ccc3ccccc3c2)nn1 (stereo unspecified),-13.9%,
COc1ccc(-c2ccc3[nH]c4c(c3c2)CCN2C[C@H]3[C@H](C)ON(C)[C@H]3C[C@@H]42)cc1,-28.4%,
CCCCn1nnnc1C(c1cc2ccccc2o1)N(C)Cc1ccc(Cl)c(Cl)c1 (stereo unspecified),-0.969%,
COc1ccc(C(=O)Nc2ccccc2C(=O)N/N=C/c2ccc(O)c(OC)c2)cc1,,5.8 µM (active)
O=C(C1CCN(S(=O)(=O)c2cccs2)CC1)N1CCCCCC1,-5.25%,
COc1ccc(C(=O)N/N=C2\CCS(=O)(=O)c3ccc(F)cc32)cc1OC,,20.6 µM (active)
CCc1ccc(C2C(C#N)=C(N)Oc3n[nH]c(CC(=O)OC)c32)cc1 (stereo unspecified),10.5%,
Cc1cc2c3ccccc3[nH]c(=O)n2n1,15.6%,
C/C(=N\NC(=O)Cc1ccc(Cl)cc1)c1ccccn1,,1.78 µM (active)
Cc1cccc(CN2CCN(C3CN(Cc4cn(Cc5cc(C)cc(C)c5)nn4)S(=O)(=O)C3)CC2)c1 (stereo unspecified),-14%,
O=Nc1c(O)cc(O)c2ccccc12,-1%,
CC1(C(=O)NS(=O)(=O)c2cccc(F)c2)CCN1C(=O)Cc1ccc(Cl)cc1Cl (stereo unspecified),8.06%,
CCc1nc2c(OCc3ccccc3)cccn2c1N(C)C(=O)c1ccco1,21.7%,
N#Cc1ccc(-c2ccc3nccn3c2)cc1,11.3%,
O=C(Nc1nnc(SCc2c(Cl)cccc2Cl)s1)c1cccc([N+](=O)[O-])c1,0.797%,
CC(C)(O)C(=O)NN(C(=O)c1ccccc1)c1cccc(Br)c1,9.85%,
Cc1cc(Br)cn2c(Cc3ccccc3C(F)(F)F)c(C3CCCCC3)nc12,22.8%,
COc1ccc(NC(=O)CCCOc2ccc(C(C)=O)cc2)cc1S(=O)(=O)N1CCCCC1,-10.6%,
COc1ccc(C(C)C)cc1-c1ccc2nncn2c1,2.86%,

Structure (SMILES),"activity, negative = less viability",Potency
Fc1cnc(N2CCOCC2)nc1NCc1ccccc1,-4.29%,
O=C(Nc1ccccc1F)c1ccc(S(=O)(=O)N2CCCCCC2)cc1,-4.83% [at 9.24 µM],
N#Cc1c(-c2cccs2)nc(SCC(=O)c2ccc(Br)cc2)[nH]c1=O,-17.9%,
COc1ccc(OC)c(NC(=O)N[C@H](Cc2ccccc2)C(=O)NN)c1,-17.7%,
Cc1sc2ncnc(SCC(=O)NC3CCS(=O)(=O)C3)c2c1C (stereo unspecified),-12.9%,
COc1ccccc1NC(=O)[C@H](COCc1ccccc1)NC(=O)OC(C)(C)C,6.66%,
C=CCNC(=O)/C(=C\c1cccc([N+](=O)[O-])c1)NC(=O)c1ccccc1,14.3%,
CCCCCC(O)c1cccc(OCc2ccc3ccccc3n2)c1 (stereo unspecified),,14.6 µM (active)
CC(C)N1C(=O)c2ccccc2NC(=O)C1C(=O)NCc1cccs1 (stereo unspecified),5.09%,
CCc1ccc(CNC(=O)C2CCN(c3nnc(C)c4c(C)n(-c5ccc(C)cc5)nc34)CC2)cc1,,13 µM (active)
C#CCNc1ccc(C(=O)OCC)cc1,-2.27%,
Cc1nc2ccccc2nc(C)c1=NOCc1ccc(Cl)cc1Cl,3.79%,
Cc1ccc(OS(=O)Nc2cccc3nccnc23)cc1 (stereo unspecified),,11.2 µM (active)
O=C(NCCS(=O)(=O)N1CCN(c2ccccc2)CC1)c1cc(=O)c2ccccc2o1,0.636%,
O=C(Nc1cccc(C(F)(F)F)c1)c1ccc(N2CCNCC2)c([N+](=O)[O-])c1,,16.4 µM (active)
COc1ccc(C(CC(=O)Nc2ccc(C)cc2)NC(=O)C(F)(F)F)cc1 (stereo unspecified),1.15%,
COc1ccc(-c2ccc(Nc3ccc(S(=O)(=O)N4CCCC4)cc3)nn2)cc1OC,,11.2 µM (active)
CC(NC(=O)c1ccccc1)C(=O)Nc1ccccc1 (stereo unspecified),7.26%,
COc1ccccc1CCNS(=O)(=O)c1cn(C)nc1C,10.6%,
C=CCNc1nc(N)c([N+](=O)[O-])c(NC2CCCCC2)n1,0.683%,
O=C(CC(CC(=O)c1ccccc1)c1ccco1)c1ccccc1,-6.49%,
O=C(Nc1cccc2ccccc12)NC1CC1,0.702%,
O=C(NC1CCCC1)C1c2ccccc2OCC(=O)N1Cc1ccccc1 (stereo unspecified),16.2%,

Structure (SMILES),"activity, negative = less viability",Potency
CCC(C)Sc1nc2c(c(=O)[nH]c(=O)n2C)n1CC(O)COc1cccc2ccccc12 (stereo unspecified),-3.75%,
Nc1ncnc2c1ncn2[C@@H]1O[C@H](CNC(=O)[C@H](N)Cc2cccnc2)[C@@H](O)[C@H]1O,19.8%,
COc1cccc(C(=O)Nc2nnc(S(=O)(=O)N3CCCCC3)s2)c1,-9.49%,
O=C(Nc1cccc(Cc2ccccc2)c1)Nc1ccc2nc([C@@H]3O[C@H](CO)[C@@H](O)[C@H](O)[C@H]3O)[nH]c2c1,12.1%,
C=CCC[C@@H](CCCCC)OC(=O)/C=C/[C@@H](O)[C@H](O)C[C@H](O)CC=C,-18.2%,
NCCCCC(C(=O)O)N(C(=O)OCc1ccccc1)C(=O)OCc1ccccc1 (stereo unspecified),5.55%,
COc1cccc(-c2nc3nc(C)cc(C)n3c2NC2CCCCC2)c1,4.57%,
CCCCCc1c(Cc2ccccc2)ncn1CCc1ccccc1OC,,18.4 µM (active)
CCC(C)C(CO)NC(=O)/C=C/[C@H]1O[C@@H](n2cnc3c(NC(=O)c4ccccc4)ncnc32)[C@H](O)[C@@H]1O (stereo partly specified),3.67%,
CCOc1ccccc1N1CCN(C(=O)COc2ccc3c(C)cc(=O)oc3c2)CC1,-0.354%,
COC(=O)[C@@]12C[C@@H](CC(=O)N3CCCCC3)C(=O)N(Cc3ccc4c(c3)OCO4)C1=CCC(C)(C)C2,-21.7%,
CC(=O)C1=CCC(c2ccccc2)N(S(=O)(=O)c2ccc(C)cc2)C1 (stereo unspecified),-20.9%,
COc1ccc(S(=O)(=O)NC(=O)C2(C)CCN2C(=O)COc2ccc(Cl)cc2)cc1 (stereo unspecified),15.6%,
C#Cc1cc(N2CCN(C(=O)c3ccoc3)CC2)n2nc(-c3cccc(Cl)c3)cc2n1,,14.6 µM (active)
CN(Cc1ccc(C(F)(F)F)cc1)C(=O)[C@H]1O[C@@H](n2cnc3c(N)ncnc32)[C@H](O)[C@@H]1O,1.31%,
CCc1ccccc1NC(=O)CSc1nnc([C@@H](NC(=O)OC(C)(C)C)C(C)CC)o1 (stereo partly specified),2.65%,
O=C(Nc1cccc(-c2cscn2)c1)C1CCN(Cc2ccsc2)CC1,-10.8%,
Cc1ccc(-c2nc3ccccn3c2Nc2ccc(F)cc2)o1,1.52%,
O=C(c1cc2cc(F)ccc2[nH]1)N1CCN(c2ccc(F)cc2)CC1,3.63%,
CCOc1ccc(CCN2C(=O)C(=O)N([C@@H](CC(C)C)CN3CCC[C@H]3CN3C(=O)C(=O)NC[C@@H]3Cc3ccccc3)C[C@@H]2CC(C)C)cc1,11.6%,
COc1ccc(N/N=C2/CCCCC2=O)cc1,,1.26 µM (active)
O=C(Cn1c(NCCO)nc2ccccc21)c1ccc(Cl)cc1Cl,,20.6 µM (active)
Cc1ccccc1N(C(=O)CNC(=O)c1cccs1)C(C(=O)NC1CCCC1)c1ccncc1 (stereo unspecified),12.9%,

Structure (SMILES),"activity, negative = less viability",Potency
COc1ccc(C(=O)Nc2cccc(S(C)(=O)=O)c2)cc1,5.39%,
C[C@@H]1CN([C@@H](C)CO)C(=O)CCCn2nncc2CO[C@H]1CN(C)Cc1ccc(C(F)(F)F)cc1,17.2%,
COc1cccc(NC(=O)Nc2ccc(F)cc2)c1,9.18%,
c1ccc(C(c2ccccc2)N2CCN(Cc3nnnn3C3CCCCC3)CC2)cc1,-0.131%,
CCc1ccc(OCC2c3cc(OC)c(OC)cc3CCN2C(C)=O)cc1 (stereo unspecified),,16.4 µM (active)
CC[C@]1(O)C[C@@H]2CN(CCc3c([nH]c4ccccc34)[C@@](C(=O)OC)(c3cc4c(cc3OC)N(C)[C@H]3[C@@](O)(C(=O)OC)[C@H](OC(C)=O)[C@]5(CC)C=CCN6CC[C@]43[C@@H]65)C2)C1,,0.082 µM (active)
C[C@H](CO)N1C[C@H](C)[C@H](CN(C)C(=O)c2ccncc2)OCc2ccccc2-c2c(n(C)c3ccccc23)C1=O,-7.32%,
NS(=O)(=O)c1ccc(CNC(=O)c2cc(S(=O)(=O)N3CCOCC3)ccc2N2CCCC2)cc1,0.267%,
COc1ccc(NC(=O)CSc2nnnn2-c2cccc(OC)c2)cc1,8.68%,
CCCCn1nnnc1C(c1ccccc1)N1CCN(c2ccccc2OC)CC1 (stereo unspecified),-0.82%,
CCCNC(=O)C1(C)CCN(C(=O)c2ccccc2OC(F)(F)F)C1 (stereo unspecified),10.9%,
O=C(NC(=S)NC1CCCCC1)c1ccc(Cl)cc1,-10.4%,
CC1CCCC(C)N1C(=O)COC(=O)c1ccccc1C(=O)c1ccccc1 (stereo unspecified),10.5%,
CC(=O)c1ccccc1NC(=O)COC(=O)C1COc2ccccc2O1 (stereo unspecified),1.1%,
COc1ccc(CCNS(=O)(=O)c2cccc3cccnc23)cc1OC,-4.27%,
CN1OC[C@@H]2CN(S(=O)(=O)c3cccc(C(F)(F)F)c3)[C@H](c3ccc(-c4cc5ccccc5o4)cc3)C[C@@H]21,1.49%,
CC1(C(=O)NS(=O)(=O)c2ccccc2)CCN1C(=O)C/C=C/c1ccccc1 (stereo unspecified),1.36%,
COc1ccc(C2OC(CCc3ccccc3)Cc3[nH]c(=S)[nH]c(=O)c32)cc1 (stereo unspecified),-12.7%,
Cc1ccc(CCC(=O)Nc2ncc(Cc3cc(Cl)ccc3Cl)s2)o1,,1.16 µM (active)
COc1ccc(CCn2c3c(c(=O)[nH]c2=S)CN(C(C)C)CN3)cc1OC,2.34%,
CCOC(=O)N1CCN(CCC(=O)Nc2ccccc2)CC1,16.3%,
COc1ccc(-c2csc(Nc3cccc(C)n3)n2)cc1OC,1.13%,
